# Reference: PubChem BioAssay AID504452 (The Scripps Research Institute Molecular Screening Center, 2011)
# Calls of active or inactive are those of the source. Rule as the data show it: active = activation above about 85%; inactive = the rest.
# Target: Peroxisome proliferator-activated receptor gamma (Homo sapiens) (UniProt P37231)
# Assay: PPARg partial agonist activation, primary screen, cell-based, luciferase reporter, luminescence (AID 504452);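 also: Cos-1 cells carrying PPARgamma and a response element luciferase reporter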
# Conditions: at 5 µM, stronger effect = higher value; activation (% of full agonist control): measured here: relative to full agonist control
# Sequence of Peroxisome proliferator-activated receptor gamma (Homo sapiens) (P37231 whole entry, looked up): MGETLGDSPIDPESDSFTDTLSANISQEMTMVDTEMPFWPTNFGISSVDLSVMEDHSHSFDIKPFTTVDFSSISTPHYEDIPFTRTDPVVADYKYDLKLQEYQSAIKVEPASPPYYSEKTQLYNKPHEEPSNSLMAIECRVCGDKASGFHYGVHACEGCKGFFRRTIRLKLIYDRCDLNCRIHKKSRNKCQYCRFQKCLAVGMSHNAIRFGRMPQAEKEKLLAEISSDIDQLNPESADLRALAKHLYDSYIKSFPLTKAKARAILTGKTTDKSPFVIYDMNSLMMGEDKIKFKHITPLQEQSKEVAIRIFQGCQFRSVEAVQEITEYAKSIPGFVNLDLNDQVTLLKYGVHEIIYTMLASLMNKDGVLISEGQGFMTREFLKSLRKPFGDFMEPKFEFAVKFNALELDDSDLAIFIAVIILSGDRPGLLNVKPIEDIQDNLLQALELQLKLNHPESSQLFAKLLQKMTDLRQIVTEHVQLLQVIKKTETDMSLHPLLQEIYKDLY
smiles,measurement,value
CC(=O)Nc1cc(C(=O)N2CCC3(CC2)OCCO3)ccc1Sc1ccc(F)cc1,activation (% of full agonist control),37.4%
same,activation (% of partial agonist control),82.7% (inactive)
O=C(O)COc1ccccc1/C=C1\C(=O)NC(=O)N(CCC2=CCCCC2)C1=O,activation (% of full agonist control),33.7%
same,activation (% of partial agonist control),74.6% (inactive)
